Read-out in assay [1]: Urokinase-type plasminogen activator receptor (uPAR), PLAUR (gene 5329)
Kind of assay: BSK_4H_uPAR: BioMAP Diversity Plus: 4H Assay for Urokinase-type plasminogen activator receptor (uPAR) Biomarker Activity (AID 2283030). To be noted: primary human endothelial cells (HUVEC); actives raise or lower the signal. An outline of the steps: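 Chemicals are dosed onto human vascular endothelial primary cells (umbilical vein). After 24 h, uPAR is read by ELISA. Gain or loss of signal is fitted relative to DMSO.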

Read-out in assay [2]: Vascular endothelial growth factor receptor 2 (Homo sapiens) (UniProt P35968)
Kind of assay: BSK_4H_VEGFRII: BioMAP Diversity Plus: 4H Assay for Vascular endothelial growth factor receptor 2 (VEGFR2) Biomarker Activity (AID 2283031).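 As to AC50: cell-surface VEGFR2 protein level quantified by ELISA.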 To be noted: primary human endothelial cells (HUVEC); actives raise or lower the signal. An outline of the steps: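 VEGFRII levels on human vascular endothelial primary cells were determined by ELISA at 24 hours post-dosing, with gain- or loss-of-signal fitted against DMSO controls.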

Read-out in assay [3]: Human Leukocyte Antigen - DR isotype (HLADR), HLA-DRA (gene 3122)
Put plainly: BSK_BE3C_HLADR: BioMAP Diversity Plus: BE3C Assay for Human Leukocyte Antigen - DR isotype (HLADR) Biomarker Activity (AID 2283032). To be noted: primary human bronchial epithelial cells; actives raise or lower the signal. The method, boiled down: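 Cell-surface HLA-DR ELISA readout at 24 h after dosing in the BE3C primary human lung bronchial epithelial system; gain or loss of signal against DMSO, with parallel sulforhodamine B staining of total protein for overt cytotoxicity.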

Read-out in assay [4]: Vascular cell adhesion molecule 1 (VCAM1), VCAM1 (gene 7412)
Kind of assay: BSK_4H_VCAM1: BioMAP Diversity Plus: 4H Assay for Vascular cell adhesion molecule 1 (VCAM1) Biomarker Activity (AID 2283033).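 As to outcome: cell-surface VCAM-1 protein measured by ELISA.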 To be noted: primary human endothelial cells (HUVEC); actives raise or lower the signal. An outline of the steps: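 VCAM-1 ELISA read 24 h after chemical dosing of HUVEC in the BioMAP 4H system, with gain or loss of signal fitted relative to DMSO. Parallel SRB staining (560 nm) checked overt cytotoxicity.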

Read-out in assay [5]: Interferon-gamma inducible Protein 10 (IP10), CXCL10 (gene 3627)
Kind of assay: BSK_BE3C_IP10: BioMAP Diversity Plus: BE3C Assay for Interferon-gamma inducible Protein 10 (IP10) Biomarker Activity (AID 2283034). To be noted: primary human bronchial epithelial cells; actives raise or lower the signal. An outline of the steps:
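IP-10 quantified by ELISA in human primary bronchial epithelial cell cultures at 24 hours post-dosing. Gain or loss of signal fitted relative to DMSO; parallel SRB staining assessed overt cytotoxicity.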

Read-out in assay [6]: Monokine induced gamma interferon (MIG), CXCL9 (gene 4283)
Kind of assay: BSK_BE3C_MIG: BioMAP Diversity Plus: BE3C Assay for Monokine induced gamma interferon (MIG) Biomarker Activity (AID 2283035).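 As to outcome: MIG protein measured by ELISA in BE3C cultures after 24 h of dosing.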 To be noted: primary human bronchial epithelial cells; actives raise or lower the signal. An outline of the steps:
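Dose cells (human primary bronchial epithelial), incubate 24 h, quantify MIG by ELISA, then fit concentration–response in both directions relative to DMSO control.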

Read-out in assay [7]: Transforming growth factor beta 1 (TGFb1), TGFB1 (gene 7040)
Put plainly: BSK_BE3C_TGFb1: BioMAP Diversity Plus: BE3C Assay for Transforming growth factor beta 1 (TGFb1) Biomarker Activity (AID 2283036;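 as to outcome: TGF-b1 protein level measured by ELISA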). To be noted: primary human bronchial epithelial cells; actives raise or lower the signal. The method, boiled down: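 ELISA readout of TGF-b1 from human lung bronchial epithelial primary cells, taken 24 h post-treatment. Gain or loss of signal fitted relative to DMSO baseline, with parallel SRB staining for overt cytotoxicity.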

Read-out in assay [8]: Plasminogen activator inhibitor-1 (PAI1), SERPINE1 (gene 5054)
Put plainly: BSK_BE3C_PAI1: BioMAP Diversity Plus: BE3C Assay for Plasminogen activator inhibitor-1 (PAI1) Biomarker Activity (AID 2283037). To be noted: primary human bronchial epithelial cells; actives raise or lower the signal. The method, boiled down:
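PAI-1 was measured by ELISA in human primary bronchial epithelial cultures 24 h after chemical dosing, with cytotoxicity checked by SRB total-protein staining in parallel cultures. Activity was fitted in both directions relative to DMSO.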

Read-out in assay [9]: urokinase plasminogen activator (uPA), PLAU (gene 5328)
Put plainly: BSK_BE3C_uPA: BioMAP Diversity Plus: BE3C Assay for urokinase plasminogen activator (uPA) Biomarker Activity (AID 2283038).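 As to outcome: uPA protein level quantified by ELISA in cell cultures; uPA read one day after compound addition.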 To be noted: primary human bronchial epithelial cells; actives raise or lower the signal. An outline of the steps:
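Measured by ELISA: uPA from human primary bronchial epithelial cells 24 h after chemical treatment. Values derive from bidirectional curve fitting with DMSO serving as negative control. Total protein by SRB staining in parallel wells flagged overt cytotoxicity.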

Read-out in assay [10]: Urokinase-type plasminogen activator receptor (uPAR), PLAUR (gene 5329)
Kind of assay: BSK_BE3C_uPAR: BioMAP Diversity Plus: BE3C Assay for Urokinase-type plasminogen activator receptor (uPAR) Biomarker Activity (AID 2283039).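 As to outcome: cells exposed to compound for one day before measurement.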 To be noted: primary human bronchial epithelial cells; actives raise or lower the signal. The method, boiled down:
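uPAR levels were measured by ELISA after 24 h compound treatment of primary human bronchial epithelial cells, fitted in both directions relative to DMSO. Parallel SRB staining served as the cytotoxicity read-out.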

“And” between values parts separate entries of the source, which are not always exact repeats. Identical values can stand only once. A structure can be active in one record and inactive in another. The source made the active and inactive calls. The calls were made as follows: active = hit-call score of the fitted dose curve at least 0.9, where 1 is the maximum; inactive = score below 0.9.

Take `c1ccc(OP(Oc2ccccc2)Oc2ccccc2)cc1`: the outcome in assay [1], in assay [2], in assay [3], in [4], in assay [5] and in assay [6] was inactive. Moreover, the result in assay [7], in assay [8], in assay [9] and in [10] was inactive.
Regarding `CCCCOCCOP(=O)(OCCOCCCC)OCCOCCCC`, the outcome in assay [1], in [2], in [3], in assay [4], in assay [5] and in [6] was inactive. Moreover, the outcome in [7], in assay [8], in assay [9] and in assay [10] was inactive.
With `N#Cc1c(-c2ccc(Cl)cc2)[nH]c(C(F)(F)F)c1Br`, the AC50 was 0.13 µM (active) in assay [1]; 0.016 µM (active) in assay [2]; 4.08 µM (active) in assay [3]; 1.69 µM (active) in [4]; 4.45 µM (active) in assay [5]; 25.4 µM (active) in assay [6]. Moreover, the AC50 in [7] was 0.0307 µM (active); in [10], 0.656 µM (active). Moreover, the result in assay [8] and in assay [9] was inactive.
As to `CCN(CC)c1ccccc1`, the outcome in assay [1], in assay [2], in assay [3], in assay [4], in [5] and in assay [6] was inactive. Moreover, the outcome in assay [7], in assay [8], in assay [9] and in [10] was inactive.
Take `OCC(F)(F)OC(F)(F)C(F)(F)OC(F)(F)C(F)(F)OC(F)(F)F`: the AC50 was 50.3 µM (active) and 44.6 µM (active) in [1]; 42.9 µM (active) in [2]. The result in assay [2], in [3], in [4], in assay [5], in [6] and in assay [8] was inactive. For the same compound, the result in [9] and in assay [10] was inactive.
As for `CC(C)Nc1ccc(Nc2ccccc2)cc1`, the AC50 was 14.4 µM (active) in [1]; 8.12 µM (active) in assay [2]; 9.07 µM (active) in [3]; 10.1 µM (active) in assay [4]; 6.69 µM (active) in assay [5]; 20 µM (active) in assay [6]. Further, the AC50 in [7] and in assay [9] was 20 µM (active) throughout. In addition, the result in [8] and in assay [10] was inactive.
As for `CCOC(=O)c1ccccc1C(=O)OCC`, the result in [1], in [2], in assay [3], in assay [4], in assay [5] and in [6] was inactive. For the same compound, the outcome in [7], in [8], in assay [9] and in assay [10] was inactive.
As for `Nc1ccc(Cl)cc1`, the outcome in assay [1], in assay [2], in assay [3], in [4], in assay [5] and in assay [6] was inactive. Also, the outcome in assay [7], in assay [8], in assay [9] and in assay [10] was inactive.
As to `COP(=O)(O)OC`, the outcome in assay [1], in assay [2], in [3], in assay [4], in [5] and in [6] was inactive. For the same compound, the outcome in [7], in [8], in assay [9] and in [10] was inactive.
Take `Cc1ccc(O)cc1C`: the outcome in assay [1], in [2], in [3], in assay [4], in [5] and in [6] was inactive. The result in assay [7], in assay [8], in assay [9] and in [10] was inactive.
Regarding `CN(C)C(=O)Cl`, the result in assay [1], in assay [2], in assay [3], in assay [4], in assay [5] and in assay [6] was inactive. Further, the result in [7], in assay [8], in [9] and in assay [10] was inactive.
As for `C=CC(=O)OCC(CC)(COC(=O)C=C)COC(=O)C=C`, the AC50 in assay [1] is 4.07 µM (active); in assay [2], 5.14 µM (active); in assay [3], 3.18 µM (active); in [4], 2.45 µM (active); in [5], 4.45 µM (active); in [6], 9.44 µM (active). In addition, the AC50 is 6.86 µM (active) in [7], 10.5 µM (active) in [8], 4.96 µM (active) in assay [9] and 7.24 µM (active) in assay [10].
For `ClC(Cl)=C(c1ccc(Cl)cc1)c1ccccc1Cl`, the half-maximal activity concentration (AC50) in assay [1] was 11.7 µM (active); in assay [2], 5.35 µM (active); in [3] it was 20 µM (active); in assay [4], 11.8 µM (active); in assay [5] it was 10.7 µM (active); in assay [6] it was 26.4 µM (active). Further, the AC50 in [8] is 10.3 µM (active); in assay [9], 20 µM (active); in assay [10], 8.34 µM (active). Moreover, the result in [7] was inactive.
With `CCOP(=S)(OCC)SCn1nnc2ccccc2c1=O`, the outcome in assay [1], in [2], in assay [3], in assay [4], in assay [5] and in assay [6] was inactive. Further, the outcome in [7], in [8], in [9] and in assay [10] was inactive.
In the case of `ClC(Cl)(Cl)c1ccccc1`, the result in [1], in assay [2], in assay [3], in [4], in assay [5] and in [6] was inactive. In addition, the result in assay [7], in assay [8], in assay [9] and in [10] was inactive.
For `CCC(C)(C)c1ccc(O)cc1`, the outcome in [1], in assay [2], in [3], in assay [4], in assay [5] and in assay [6] was inactive. Besides, the result in assay [7], in assay [8], in assay [9] and in [10] was inactive.
Consider `C=CC(=O)OCC(F)(F)C(F)F`, for which the result in assay [1], in [2], in [3], in assay [5], in assay [6] and in assay [8] was inactive. Further, the result in assay [9] and in assay [10] was inactive. The half-maximal activity concentration (AC50) in assay [3] was 44.9 µM (active); in assay [4], 38.9 µM (active) and 30 µM (active).
Consider `CCC1(c2ccccc2)C(=O)N=C(O)NC1=O` (stereo not given), for which the result in assay [1], in [2], in [3], in [4], in assay [5] and in assay [6] was inactive. In addition, the result in [7], in assay [8], in assay [9] and in assay [10] was inactive.
For the compound `CC(Cl)CN(C)C` (stereo not given), the outcome in assay [1], in [2], in [3], in assay [4], in assay [5] and in [6] was inactive. In addition, the result in assay [7], in [8], in assay [9] and in assay [10] was inactive.
As to `c1ccc2c(c1)sc1ccccc12`, the outcome in assay [1], in [2], in assay [3], in assay [4], in [5] and in [6] was inactive. The result in [7], in assay [8], in [9] and in assay [10] was inactive.

Values taken from PubChem BioAssay (EPA / NIEHS).
